Source: PubChem BioAssay (Broad Institute)
DENV2 CPE rescue = inhibitors of DENV2 cytopathic effect; DENV2-infected cells, cytopathic effect rescue, plate reader; CPE inhibition, % at 9.99 µM; actives 1.7% (n = 350,000); in the data active = CPE inhibition above about 20%, passing the limit was not always enough; inconclusive = no clear call, values can overlap the other calls; tested in BHK-21 cells
SIRT5 block = sirtuin-5 (human) deacylase inhibition; actives 1.1% (n = 330,000); inhibition, % at 15 µM; Purified SirT5, succinyl-peptide AMC, trypsin-coupled fluorescence; in the data active = inhibition above about 15%; inconclusive = no clear call, values can overlap the other calls
ERp5 inh = inhibitors of human ERp5; Q15084; ERp5 insulin aggregation, absorbance 650 nm, 90 min; inhibition, % at 9.99 µM; actives 0.05% (n = 350,000); AID 651711;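 active = mean replicate inhibition above about 25%, with every replicate also reaching it, limit read from the data, passing the limit was not always enough; inconclusive = only one of those two criteria met; inactive = neither criterion met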
Target sequence (Q15084 whole entry, looked up): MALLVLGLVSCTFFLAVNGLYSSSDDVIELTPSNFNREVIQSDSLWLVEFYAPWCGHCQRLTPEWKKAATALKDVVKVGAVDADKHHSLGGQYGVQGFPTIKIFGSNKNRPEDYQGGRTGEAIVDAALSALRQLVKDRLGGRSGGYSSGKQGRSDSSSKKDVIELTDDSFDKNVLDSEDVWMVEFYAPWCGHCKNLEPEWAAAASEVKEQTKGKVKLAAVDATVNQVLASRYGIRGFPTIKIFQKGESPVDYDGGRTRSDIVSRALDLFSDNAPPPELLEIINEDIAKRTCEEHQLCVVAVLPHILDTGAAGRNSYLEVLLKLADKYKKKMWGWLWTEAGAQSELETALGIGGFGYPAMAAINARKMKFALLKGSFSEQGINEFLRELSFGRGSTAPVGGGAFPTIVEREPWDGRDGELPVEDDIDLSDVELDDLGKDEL
PDI turbidity = inhibitors of human protein disulfide isomerase | actives 0.052% (n = 350,000) | inhibition, % at 10 µM | PDI insulin aggregation turbidity, A650, 90 min;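 active = mean inhibition across replicates of 30% or more, whatever share of single replicates reach that level; inconclusive = mean inhibition below 30% while every single replicate reaches 30%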
Rtt109 Vps75 = inhibitors of Candida albicans Rtt109/Vps75 histone acetyltransferase | purified Rtt109/Vps75, ThioGlo CoA-SH fluorescence, 4 h | inhibition, % at 34.9 µM | actives 0.16% (n = 330,000) | AID 540336;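 active = inhibition of at least 50% in every replicate; inconclusive = best replicate reaches 50% inhibition but some replicates fall short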
Of the large screens only hits and unclear results are named; the others gave an inactive call. Shown are actives, neighbours in structure and some others; about 2.3% of the full set was active somewhere.

CCC(=O)Nc1ccc2c(c1)OC[C@H](C)N(Cc1cccnc1)C[C@@H](C)[C@@H](OC)CN(C)C2=O	none (no result: PDI turbidity, Rtt109 Vps75)
COC(=O)C1(C(=O)OC)c2ncccc2N(S(=O)(=O)c2ccc(C)cc2)C1CC(=O)c1ccccc1 (stereo not given)	DENV2 CPE rescue 21 (no result: PDI turbidity, Rtt109 Vps75)
COc1ccc(CCC(=O)Nc2cc(S(=O)(=O)N3CCOCC3)ccc2OC(C)C)cc1	DENV2 CPE rescue 70
O=C(Cc1ccc2c(c1)OCO2)NN=Cc1ccc([N+](=O)[O-])o1	DENV2 CPE rescue 61
COCc1cn(CC[C@H]2CC[C@@H](NC(=O)Nc3ccc(Cl)cc3)[C@@H](CO)O2)nn1	none (no result: PDI turbidity, Rtt109 Vps75)
Cc1ccc(Nc2nc(NCCO)nc(N3CCCC3)n2)cc1	DENV2 CPE rescue 60 (no result: SIRT5 block)
C[C@@H]1CCCCO[C@@H](CN(C)S(=O)(=O)c2ccc(Cl)cc2)[C@H](C)CN([C@H](C)CO)C(=O)c2cc(NC(=O)NC3CCCCC3)ccc2O1	none (no result: PDI turbidity, Rtt109 Vps75)
CN(Cc1cccc([N+](=O)[O-])c1)Cc1cccc2ccccc12	none
CN(C)C(=O)C[C@@H]1CC[C@H](NC(=O)C2CC2)[C@@H](CO)O1	none (no result: PDI turbidity, Rtt109 Vps75)
CCOc1ccc(NC(=O)Cc2ccc(S(=O)(=O)N3CCOCC3)s2)cc1OCC	DENV2 CPE rescue 65
COc1cccc(C(=O)CC(=O)C(=O)Nc2cccc([N+](=O)[O-])c2C)c1	none
COc1ccc(NC(=O)N2CC(=O)N3[C@@H](CO)[C@@H](c4ccc(-c5ccc(C)cc5)cc4)[C@@H]3C2)cc1	none (no result: PDI turbidity, Rtt109 Vps75)
C[C@@H]1CN([C@H](C)CO)C(=O)c2cc(NC(=O)Nc3ccc(C(F)(F)F)cc3)ccc2O[C@H]1CN(C)S(=O)(=O)c1ccccc1	DENV2 CPE rescue 33
C[C@H](CO)N1C[C@H](C)[C@H](CN(C)C(=O)Nc2ccccc2)OCCCC[C@H](C)Oc2ccc(NS(=O)(=O)c3ccccc3)cc2C1=O	none (no result: PDI turbidity, Rtt109 Vps75)
Cc1ccc(S(=O)(=O)Nc2ccc3c(c2)C(=O)N([C@H](C)CO)C[C@@H](C)[C@@H](CN(C)Cc2ccc(C(F)(F)F)cc2)OCCCC[C@@H](C)O3)cc1	SIRT5 block 18 (no result: PDI turbidity, Rtt109 Vps75)
COc1ccc(S(=O)(=O)N(C)C[C@@H]2Oc3ccc(NS(=O)(=O)c4ccccc4)cc3C(=O)N([C@H](C)CO)C[C@H]2C)cc1	DENV2 CPE rescue 133 (no result: SIRT5 block, ERp5 inh, PDI turbidity, Rtt109 Vps75)
O=C(C[C@@H]1CC[C@H]2[C@@H](COC[C@@H](O)CN2S(=O)(=O)c2cccc(Cl)c2)O1)N1CCOCC1	DENV2 CPE rescue 24 (no result: PDI turbidity, Rtt109 Vps75)
CCOc1cc(C=NN2CCCCCC2)ccc1O	SIRT5 block 31.3
CC1(c2nnc(Cc3ccccc3)o2)CC(c2ccc(Br)cc2)=NO1 (stereo not given)	none (no result: DENV2 CPE rescue, SIRT5 block, ERp5 inh)
Cc1noc(C)c1S(=O)(=O)Nc1ccc2c(c1)C(=O)N([C@@H](C)CO)C[C@@H](C)[C@@H](CN(C)S(=O)(=O)c1ccc(F)cc1)OCCCC[C@@H](C)O2	none (no result: PDI turbidity, Rtt109 Vps75)
CSc1cccc(NC(=O)CC2Oc3ccccc3NC2=O)c1 (stereo not given)	DENV2 CPE rescue 37 (no result: Rtt109 Vps75)
CCCC#Cc1cnc2c(c1)C(=O)N([C@@H](C)CO)C[C@H](C)[C@@H](CN(C)C(=O)c1ccc(F)cc1)O2	none (no result: PDI turbidity, Rtt109 Vps75)
C[C@@H]1CCCCO[C@@H](CN(C)S(=O)(=O)c2ccc(F)cc2)[C@H](C)CN([C@@H](C)CO)C(=O)c2cc(NC(=O)c3ccccc3)ccc2O1	none (no result: PDI turbidity, Rtt109 Vps75)
COCC(=O)N1[C@H](CO)[C@H](c2ccccc2-c2cccc(F)c2)[C@@H]1C#N	DENV2 CPE rescue 33 (no result: PDI turbidity, Rtt109 Vps75)
COC(=O)C[C@@H]1C[C@@H]2c3cc(NC(=O)c4cccnc4)ccc3O[C@@H]2[C@H](CO)O1	none (no result: PDI turbidity, Rtt109 Vps75)
CCCNC(=O)N1CC(=O)N2[C@@H](CO)[C@H](c3ccc(-c4ccc(F)cc4)cc3)[C@@H]2C1	none (no result: PDI turbidity, Rtt109 Vps75)
O=C(N/N=C/c1ccccn1)c1cc(-c2ccc(Br)s2)[nH]n1	SIRT5 block 18
COc1cccc(OCc2cc(C(=O)N(C)CCC3CCCCO3)no2)c1 (stereo not given)	DENV2 CPE rescue 39.3
COc1ccc(CC(N)c2csc(NC(=O)c3ccc(OC)cc3)n2)cc1 (stereo not given)	DENV2 CPE rescue 37 (no result: Rtt109 Vps75)
CO[C@@H]1CN(C)C(=O)c2ccc(NC(=O)CC(F)(F)F)cc2OC[C@H](C)N(C(C)=O)C[C@@H]1C	DENV2 CPE rescue 108 (no result: SIRT5 block, PDI turbidity, Rtt109 Vps75)
